Experimental data reported in PubChem BioAssay AID1159580 (chemical genetic matrix, 2015).
Hit rate of the full screen: of about 5,500 compounds, about 2,000 (36%) were called active. Not shown: some 18% with an inconclusive outcome. Rule as the data show it: active = normalized growth mostly below about 0.91 (no sharp cut-off); inconclusive = no clear call, values can overlap the other calls; inactive = mostly above about 0.92. The list shows a part of the results.

Test: chemical genetic growth profiling, strain panel (AID 1159580);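 also: tested at 20 µM; growth read once vehicle control cultures reached saturation at 30 °C; 1 = growth at the plate median or of vehicle wells; lower values mean less growth of the strain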
Details: growth OD

Measured: normalized growth

COc1c(Cl)ccc(Cl)c1C(=O)O
inactive: S. cerevisiae deletion strains, locus YJR043C, strain POL32, stronger effect = lower value 1.01 | S. cerevisiae deletion strains, locus YJR075W, strain HOC1, stronger effect = lower value 0.971 | S. cerevisiae deletion strains, locus YKL009W, strain mrt4, stronger effect = lower value 1.02 | S. cerevisiae deletion strains, locus YKL068W, stronger effect = lower value 1.01 | S. cerevisiae deletion strains, locus YKL085W, strain MDH1 (second series), stronger effect = lower value 1.01 | S. cerevisiae deletion strains, locus YKL085W, strain MDH1, stronger effect = lower value 1.01 | S. cerevisiae deletion strains, locus YKL160W, strain elf1, stronger effect = lower value 0.988 | S. cerevisiae deletion strains, locus YKL190W, strain CNB1, stronger effect = lower value 1.01 | S. cerevisiae deletion strains, locus YKR001C, strain vps1, stronger effect = lower value 1.02 | S. cerevisiae deletion strains, locus YKR026C, strain gcn3, stronger effect = lower value 0.984 | S. cerevisiae deletion strains, locus YKR091W, strain srl3, stronger effect = lower value 0.985 | S. cerevisiae deletion strains, locus YLL001W, strain dnm1, stronger effect = lower value 0.995 | S. cerevisiae deletion strains, locus YLL026W, stronger effect = lower value 0.979 | S. cerevisiae deletion strains, locus YLL041C, strain sdh2, stronger effect = lower value 0.994 | S. cerevisiae deletion strains, locus YLR027C, strain aat2, stronger effect = lower value 0.982 | S. cerevisiae deletion strains, locus YLR039C, strain RIC1, stronger effect = lower value 1.06 | S. cerevisiae deletion strains, locus YLR058C, strain SHM2, stronger effect = lower value 1.02 | S. cerevisiae deletion strains, locus YLR102C, strain apc9, stronger effect = lower value 1.01 | S. cerevisiae deletion strains, locus YLR221C, strain rsa3, stronger effect = lower value 0.983 | S. cerevisiae deletion strains, locus YLR258W, strain gsy2, stronger effect = lower value 0.986 | S. cerevisiae deletion strains, locus YLR262C, strain YPT6 (second series), stronger effect = lower value 0.997 | S. cerevisiae deletion strains, locus YLR262C, strain YPT6, stronger effect = lower value 1.07 | S. cerevisiae deletion strains, locus YLR268W, strain sec22, stronger effect = lower value 1.03 | S. cerevisiae deletion strains, locus YLR320W, strain mms22, stronger effect = lower value 0.974 | S. cerevisiae deletion strains, locus YLR330W, strain CHS5, stronger effect = lower value 1.01 | S. cerevisiae deletion strains, locus YLR342W, strain FKS1 (second series), stronger effect = lower value 1.05 | S. cerevisiae deletion strains, locus YLR342W, strain FKS1, stronger effect = lower value 0.979 | S. cerevisiae deletion strains, locus YLR357W, strain rsc2, stronger effect = lower value 0.992 | S. cerevisiae deletion strains, locus YLR370C, strain arc18, stronger effect = lower value 0.986 | S. cerevisiae deletion strains, locus YLR371W, strain rom2, stronger effect = lower value 1.01 | S. cerevisiae deletion strains, locus YLR384C, strain iki3, stronger effect = lower value 0.985 | S. cerevisiae deletion strains, locus YLR418C, strain cdc73, stronger effect = lower value 1.02 | S. cerevisiae deletion strains, locus YML016C, strain PPZ1, stronger effect = lower value 1.01 | S. cerevisiae deletion strains, locus YML032C, strain rad52, stronger effect = lower value 1.02 | S. cerevisiae deletion strains, locus YML120C, strain ndi1, stronger effect = lower value 0.97 | S. cerevisiae deletion strains, locus YML124C, strain tub3, stronger effect = lower value 1.01 | S. cerevisiae deletion strains, locus YMR058W, strain fet3, stronger effect = lower value 0.979 | S. cerevisiae deletion strains, locus YMR078C, strain ctf18, stronger effect = lower value 1.02 | S. cerevisiae deletion strains, locus YMR125W, strain sto1, stronger effect = lower value 0.951 | S. cerevisiae deletion strains, locus YMR129W, stronger effect = lower value 0.987 | S. cerevisiae deletion strains, locus YMR205C, strain PFK2, stronger effect = lower value 0.975 | S. cerevisiae deletion strains, locus YMR223W, strain ubp8, stronger effect = lower value 1.01 | S. cerevisiae deletion strains, locus YMR231W, strain pep5, stronger effect = lower value 0.984 | S. cerevisiae deletion strains, locus YMR263W, strain SAP30, stronger effect = lower value 1.01 | S. cerevisiae deletion strains, locus YMR307W, strain GAS1, stronger effect = lower value 1.06 | S. cerevisiae deletion strains, locus YNL067W, strain RPL9B, stronger effect = lower value 1.01 | S. cerevisiae deletion strains, locus YNL071W, strain lat1, stronger effect = lower value 0.992 | S. cerevisiae deletion strains, locus YNL128W, strain TEP1, stronger effect = lower value 1 | S. cerevisiae deletion strains, locus YNL153C, strain GIM3, stronger effect = lower value 1.01 | S. cerevisiae deletion strains, locus YNL209W, strain ssb2, stronger effect = lower value 0.988 | S. cerevisiae deletion strains, locus YNL233W, strain BNI4, stronger effect = lower value 1.01 | S. cerevisiae deletion strains, locus YNL248C, strain rpa49, stronger effect = lower value 0.982 | S. cerevisiae deletion strains, locus YNL250W, strain rad50, stronger effect = lower value 1 | S. cerevisiae deletion strains, locus YNL271C, strain bni1, stronger effect = lower value 1.01 | S. cerevisiae deletion strains, locus YNL298W, strain CLA4, stronger effect = lower value 1.02 | S. cerevisiae deletion strains, locus YNL307C, strain MCK1, stronger effect = lower value 1.03 | S. cerevisiae deletion strains, locus YNL322C, strain KRE1 (second series), stronger effect = lower value 0.983 | S. cerevisiae deletion strains, locus YNL322C, strain KRE1, stronger effect = lower value 1.01 | S. cerevisiae deletion strains, locus YNR049C, strain mso1, stronger effect = lower value 0.977 | S. cerevisiae deletion strains, locus YNR052C, strain pop2, stronger effect = lower value 1.01 | S. cerevisiae deletion strains, locus YOL006C, strain TOP1, stronger effect = lower value 1.05 | S. cerevisiae deletion strains, locus YOL012C, strain htz1 0.945 | S. cerevisiae deletion strains, locus YOL147C, strain pex11, stronger effect = lower value 1.01 | S. cerevisiae deletion strains, locus YOR001W, strain rrp6, stronger effect = lower value 0.991 | S. cerevisiae deletion strains, locus YOR061W, strain CKA2, stronger effect = lower value 1.01 | S. cerevisiae deletion strains, locus YOR069W, strain VPS5, stronger effect = lower value 1 | S. cerevisiae deletion strains, locus YOR070C, strain gyp1, stronger effect = lower value 0.988 | S. cerevisiae deletion strains, locus YOR080W, strain dia2, stronger effect = lower value 0.969 | S. cerevisiae deletion strains, locus YOR083W, strain WHI5, stronger effect = lower value 0.988 | S. cerevisiae deletion strains, locus YOR106W, strain vam3, stronger effect = lower value 0.995 | S. cerevisiae deletion strains, locus YOR136W, strain idh2, stronger effect = lower value 1.01 | S. cerevisiae deletion strains, locus YOR144C, strain elg1, stronger effect = lower value 1.01 | S. cerevisiae deletion strains, locus YOR184W, strain ser1, stronger effect = lower value 1.02 | S. cerevisiae deletion strains, locus YOR265W, strain rbl2, stronger effect = lower value 0.976 | S. cerevisiae deletion strains, locus YOR270C, strain vph1, stronger effect = lower value 0.993 | S. cerevisiae deletion strains, locus YOR290C, strain snf2, stronger effect = lower value 0.997 | S. cerevisiae deletion strains, locus YOR316C, strain cot1, stronger effect = lower value 1.01 | S. cerevisiae deletion strains, locus YPL051W, strain arl3, stronger effect = lower value 0.995 | S. cerevisiae deletion strains, locus YPL055C, strain LGE1, stronger effect = lower value 1.02 | S. cerevisiae deletion strains, locus YPL078C, strain atp4, stronger effect = lower value 0.982 | S. cerevisiae deletion strains, locus YPL106C, strain sse1, stronger effect = lower value 0.979 | S. cerevisiae deletion strains, locus YPL240C, strain hsp82, stronger effect = lower value 0.997 | S. cerevisiae deletion strains, locus YPL241C, strain CIN2, stronger effect = lower value 1.01 | S. cerevisiae deletion strains, locus YPR119W, strain clb2, stronger effect = lower value 1.01 | S. cerevisiae deletion strains, locus YPR141C, strain kar3, stronger effect = lower value 1.02 | S. cerevisiae deletion strains, locus YPR163C, strain tif3, stronger effect = lower value 1.01 | S. cerevisiae deletion strains, locus YPR167C, strain met16, stronger effect = lower value 1.01 | S. cerevisiae deletion strains, strain wtn01, stronger effect = lower value 1.01 | S. cerevisiae strains, strain wild type, stronger effect = lower value 1.01
